# Compound activity: PubChem BioAssay, National Center for Advancing Translational Sciences (NCATS)
# The list is not random: actives were taken first. Their share in the collection is about 1.3%.
# LmPK inh: qHTS Assay for Inhibitors of Leishmania Mexicana Pyruvate Kinase (LmPK). AID 1721, 2009. Potency, µM (titrated, usually from 57.5 µM), without a hit: at the highest dose activity change, negative = inhibition, actives largely listed as inhibitors. purified LmPK, Kinase-Glo ATP luminescence, 1 h. hit rate 0.37% among 290,000. Q27686
# Target sequence (Q27686 whole entry, looked up): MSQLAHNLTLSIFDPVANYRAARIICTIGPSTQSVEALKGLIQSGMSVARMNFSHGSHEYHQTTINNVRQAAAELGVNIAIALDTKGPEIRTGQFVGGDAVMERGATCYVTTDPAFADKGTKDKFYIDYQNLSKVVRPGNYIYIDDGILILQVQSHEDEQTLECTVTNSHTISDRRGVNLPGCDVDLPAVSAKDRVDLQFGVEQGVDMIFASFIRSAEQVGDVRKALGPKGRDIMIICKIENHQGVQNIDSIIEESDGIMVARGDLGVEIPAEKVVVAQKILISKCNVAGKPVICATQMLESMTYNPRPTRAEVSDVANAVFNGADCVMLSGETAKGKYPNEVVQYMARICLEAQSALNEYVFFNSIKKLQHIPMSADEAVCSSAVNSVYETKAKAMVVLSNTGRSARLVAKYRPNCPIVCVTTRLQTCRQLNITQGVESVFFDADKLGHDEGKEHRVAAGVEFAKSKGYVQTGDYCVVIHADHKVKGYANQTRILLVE
#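 In 50 mM imidazole pH 7.2 with 7 mM MgCl2, LmPK (0.1 nM) turned over PEP (0.5 mM) and ADP (0.1 mM) for 1 h at room temperature. Luciferase read-out of ATP.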
# VACV Venus inh: qHTS for Stage-Specific Inhibitors of Vaccinia Orthopoxvirus: Venus Reporter Primary qHTS | Vaccinia virus Venus reporter expression, fluorescence | hit rate 0.46% among 330,000 | Potency, µM (top dose mostly 36.5 µM), without a hit: at the highest dose activity change, negative = inhibition, most hits filed as inhibitors; calls by dose curve; tested in A549 cells; further: nearly all actives have a fitted effect of over 30% in size
# AMA1-RON2 inh: qHTS for Inhibitors of AMA1-RON; Towards Development of Antimalarial Drug Lead: Primary Screen; Plasmodium falciparum AMA1 (3D7) - RON2 peptide interaction; AlphaScreen AMA1-biotinylated RON2 peptide binding; Potency, µM (titrated, usually from 58.2 µM), for inactives: at the highest dose activity change, negative = inhibition, most hits filed as inhibitors; hit rate 0.2% among 360,000;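 further: 0% = vehicle wells and -100% = peptide control; nearly all actives have a fitted effect of over 45% in size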
#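 AMA1 (3D7) with his tag at 25 nM final met compounds first, then biotinylated RON2 peptide at 25 nM; detection used donor plus acceptor beads, 10 µg/mL apiece, read by AlphaScreen after 30 min at room temperature.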
# TbPYK inhibitor: qHTS of Trypanosoma Brucei Inhibitors; pyruvate kinase (Trypanosoma brucei), Q57TT1; TbPYK enzyme, Kinase-Glo Plus ATP luminescence, 45 min; Potency, µM (highest dose often 76.8 µM), for the others: at the top dose activity, negative = inhibition, usual class: inhibitors; hit rate 0.12% among 410,000; further: nearly all actives have a fitted effect of over 50% in size
#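 Activity of T. brucei pyruvate kinase was followed by Kinase-Glo Plus luminescence after the enzyme reacted 45 min at room temperature with 130 uM ADP (final) and substrate. Test compounds were added before ADP at multiple concentrations.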
# VACV mCherry inh: qHTS for Stage-Specific Inhibitors of Vaccinia Orthopoxvirus: mCherry Reporter Primary qHTS | Vaccinia virus mCherry reporter infection, fluorescence | Potency, µM (titrated, usually from 36.5 µM), inactives show at the highest dose activity change, negative = inhibition, most hits filed as inhibitors | hit rate 0.63% among 310,000 | AID 720579, 2013; calls by dose curve; tested in A549 cells; further: nearly all actives have a fitted effect of over 35% in size
# RE007 growth inh: qHTS Assay for Inhibitors of the HIV-1 protein Vpr; S. pombe RE007 Vpr strain, BacTiter-Glo ATP luminescence, 24 h; Potency, µM (series often up to 92.2 µM), for inactives: top-dose activity change, negative = less growth, usual class: inhibitors; hit rate 0.21% among 360,000; active means well fitted falling curve with a large enough effect; inconclusive means small, poorly fitted or top-dose-only effect; inactive means no such curve, though single readings can be large or run the other way; further: nearly all actives have a fitted effect of over 50% in size
#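 Fission yeast RE007 carrying one integrated HIV-1 vpr copy, seeded at OD 0.01 in PMG+AL medium with 23 nL pinned compound. Grown 24 h at 30 degrees; viability read by BacTiter-Glo luminescence after 5 min.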
# Starred values were filed as active, the others as inactive; i = inactive; ? = inconclusive; . = not tested or not shown; [ ] = remark or other dose. Unless noted, the call rests on the fitted dose curve; in most records, active means well fitted curve in the direction sought with a large enough effect; inconclusive means small, poorly fitted or top-dose-only effect, or another doubt; inactive means no such curve, though single readings can be large; an effect the other way counts as inactive or inconclusive. Unless noted, on the % scale 0 is the no-effect control and ±100 the full control effect; potency means the concentration at half of the fitted maximal effect.
SMILES,LmPK inh,VACV Venus inh,AMA1-RON2 inh,TbPYK inhibitor,VACV mCherry inh,RE007 growth inh
Cc1cccn2cc(-c3ccc(F)cc3)nc12,16µM*,.,59%,-12%,.,?
COc1ccc(Cl)cc1-c1cc2c(c(OC)c1)OCCN(Cc1cccn1-c1nccs1)C2,.,-4%,.,.,-12%,.
O=C(Oc1cccnc1)c1ccc(Cl)c(Cl)c1,3%,.,42%,-4%,.,32µM*
CNC(=O)COC(=O)c1ccccc1C(=O)c1ccc(Cl)c([N+](=O)[O-])c1,8%,?,-1%,1%,?,0%
COc1ccc(NS(=O)(=O)c2ccc3nc(COc4cccc5ccccc45)[nH]c3c2)cc1,2%,?,21%,-17%,-26%,-24%
O=C(CSc1n[nH]c(-c2ccccn2)n1)Nc1ccccc1F,0%,?,?,4%,28µM*,1%
N#CC(C#N)=C(N)/C(C#N)=C/c1ccc2[nH]ccc2c1,.,-8%[60.7 µM],.,.,-4%[60.7 µM],.
CC[C@H](C)[C@H](NC(=O)[C@H](CO)NC(=O)[C@H](CC(N)=O)NC(=O)[C@H](CC(C)C)NC(=O)[C@H](Cc1ccc(O)cc1)NC(=O)[C@H](CCCCN)NC(=O)[C@H](CCCCN)NC(=O)[C@@H](NC(=O)[C@H](C)NC(=O)[C@H](CCSC)NC(=O)[C@H](CCC(N)=O)NC(=O)[C@H](CCCCN)NC(=O)[C@H](CCCNC(=N)N)NC(=O)[C@H](CC(C)C)NC(=O)[C@H](CCCNC(=N)N)NC(=O)[C@@H](NC(=O)[C@H](Cc1ccc(O)cc1)NC(=O)[C@H](CC(N)=O)NC(=O)[C@H](CC(=O)O)NC(=O)[C@@H](NC(=O)[C@H](Cc1ccccc1)NC(=O)[C@@H](NC(=O)[C@H](C)NC(=O)[C@H](CC(=O)O)NC(=O)[C@H](CO)NC(=O)[C@@H](N)Cc1c[nH]cn1)C(C)C)[C@@H](C)O)[C@@H](C)O)C(C)C)C(=O)N[C@@H](CC(C)C)C(=O)N[C@@H](CC(N)=O)C(=O)O,.,.,.,13%,.,.
Cc1c(CN2CCOc3ccc(C(C)(O)COc4ccccc4)cc3C2)cnn1C (centres undefined),.,5%,.,.,-16%,.
Cn1cccc1C(=O)OCc1csc(-c2ccccc2)n1,14µM*,2%,-12%,-7%,0%,-29%
CCC(c1ccc(O)c(O)c1)C(CC)c1ccc(O)c(O)c1 (centres undefined),.,-15%,25µM*,-26%,3.2µM*,-17%
CCCCCCCCCCCCCCCCn1cc[n+](CC(C)=O)c1,3%,.,5%,-4%,.,32µM*
C#CCN(C[C@H]1[C@H](OC(=O)Nc2cccs2)[C@H](OC(=O)Nc2cccs2)C[C@H]2C(=O)N(c3ccccc3)C(=O)[C@@H]12)S(=O)(=O)c1ccc(C)cc1,.,-6%,-9%,-4%,-15%,-13%
Cc1ccccc1OCC(=O)NCC(=O)OCC(=O)c1ccc(-c2ccccc2)cc1,.,5%,.,.,-11%,.
CN(C)c1ccc(-c2csc(C(O)c3ccc(F)cc3)n2)cc1 (centres undefined),.,-5%,?,-2%,i,5%[18.4 µM]
CCCCNC(=O)[C@@H]1CC=C[C@@H]2CCN(Cc3ccc(OC)c(OC)c3)C(=O)[C@@H]21,.,-7%,.,.,i,.
CC(C)(C)c1cc(-c2n[nH]c(=S)n2-c2ccc(Cl)cc2)n[nH]1,13µM*,-14%,59%,?,-5%,2%
COc1ccccc1C1CN(CCNC(=O)c2ccc3c(c2)OCCO3)Cc2ccccc2O1 (centres undefined),.,-3%,.,.,-14%,.
S=c1[nH]nc([C@@H]2C[C@H]2c2ccccc2)n1-c1ccccc1Cl,13µM*,.,77%,5µM*,.,29%
COc1cc(OC)cc(-c2nc3ccccc3c(=O)o2)c1,3%,-4%,2%,-6%,.,2%
COc1ccccc1C(=O)Nc1nc2ccccc2[nH]1,11µM*,-10%,0%,10µM*,-12%,?
COc1ccc(-c2nc3cc(C)ccc3cc2CN(C(=O)c2ccc(C)s2)C2CC2)cc1OC,.,-9%,.,.,-21%,.
Cc1ccc2c(CC(=O)N3CCOc4ccc(CN5C[C@@H](C)O[C@@H](C)C5)cc4C3)cc(=O)oc2c1,.,-11%,.,.,-6%,.
O=C(C1CC12CCN(Cc1cccc3cccnc13)CC2)N1CCN(Cc2cccs2)CC1 (centres undefined),.,-5%,.,.,-11%,.
